# According to ChEMBL document CHEMBL4513216, “Probing the Open Global Health Chemical Diversity Library for Multistage-Active Starting Points for Next-Generation Antimalarials” (ACS Infect Dis, 2020):
# Out of some 69,000 compounds screened, about 8,600 (12%) showed an effect of 50% or more. The sample as a whole holds a higher share of strong results than the screen did.
# Test system: Plasmodium berghei
# Test: Screen against P. berghei liver stage (PbLuc), transformed with Luciferase, at 10uM
# Assay type: functional, HepG2
# Conditions: tested at 10 uM
row,Compound,INHIBITION [%]
1,Cc1cc(C(F)(F)F)nc(CNC(=O)C2CCCCCN2C)n1 (stereo not given),54.5
2,CCC(C(=O)NCc1nc(C)cc(C(F)(F)F)n1)n1cccn1 (stereo not given),8.08
3,CCOCc1ccc(CNC(=O)N2CCC(C(N)=O)C2)cc1 (stereo not given),25.6
4,CC(C)CN1CC2(CCN(C(=O)C3CNC(=O)N3)CC2)CC1=O (stereo not given),53
5,CCCn1nc2c(cc1=O)CN(CCCN1CCCC1=O)CC2,6.56
6,Cc1noc(C2CCN(C(=O)c3cccs3)CC2)n1,21
7,CN(CCc1cnn(C)c1)C(=O)CN1C(=O)OC[C@@H]1c1ccccc1,50.8
8,O=C(CCc1ccccc1)C1CCCN(Cc2cncn2C2CC2)C1 (stereo not given),27.4
9,CS(=O)(=O)N1CCCCCC1C1CCN(Cc2nc(C3CC3)no2)CC1 (stereo not given),29.1
10,N#Cc1ccsc1C(=O)N1CCCN(Cc2cscn2)CC1,-14
11,O=C1NCCN1C1CCN(Cc2coc(-c3ccccc3)n2)CC1,33.3
12,Cc1cc(C(=O)N[C@H]2COC[C@@H]2N2CCOCC2)c2ccc(F)cc2n1,55.4
13,CS(=O)(=O)N1CCC(NCC2(N3CCOCC3)CCCCC2)CC1,49
14,NC(=O)c1cnn2c1NCC(CNC1(c3ccccc3)CCC1)C2 (stereo not given),33.7
15,CN1CCN(C(=O)C2SCCc3sccc32)CC1 (stereo not given),39.7
16,CNS(=O)(=O)c1ccc(CN2CCC(c3ccncc3)CC2)cc1,54.1
17,CCCN1C[C@H](NC(=O)c2ccccc2F)[C@@H](c2ccc(OC)cc2)C1,54.4
18,O=C(CSc1nncs1)N1CCN(Cc2ccc(Cl)cc2)CC1,87.2
19,COCCCN(C)[C@@H]1c2ccccc2C2(CCNCC2)[C@H]1O,11.05
20,CN1CCN(Cc2nnc(C3CCN(C4CCCCC4)CC3)n2C)CC1,-10.9
21,O=C1CCCN1c1cccc(CNCc2nc(-c3ccco3)no2)c1,-8
22,CC(C)NC(=O)c1nc(COc2ccc3c(c2)OCO3)no1,32.8

row,Compound,INHIBITION [%]
1,NC(=O)CN1CCCN(C(=O)CCOc2ccccc2Cl)CC1,29.7
2,N#Cc1ccc(N2CCCN(c3nccs3)CC2)nc1,-28.2
3,Cc1cccc(CN2CCC3(CC2)CC(c2cccnc2)C(=O)N3C)n1 (stereo not given),20.6
4,O=c1c2ccccc2nnn1CN(CC1CCOC1)C1CC1 (stereo not given),-5.92
5,COC(=O)Cn1ccc(=O)c2ccc(OC)cc21,-20
6,CCOc1ccc(C(=O)CCC(=O)NCc2cncn2CC)cc1C,-5.59
7,O=C(CCC(F)(F)F)N1CCN(Cc2ccncc2)[C@@H]2CS(=O)(=O)C[C@@H]21,42.1
8,COc1cccc(CCC(=O)N2CCCC(c3nncn3C)C2)c1 (stereo not given),4.71
9,COc1ccc2c(c1)C(=O)NC1(CC2)CCN(Cc2ccc(F)cc2)C1 (stereo not given),13.621
10,COc1cccc(-n2cc3[nH]c(=O)n(Cc4cccc(F)c4)n3c2=O)c1,36.3
11,CCOCC(O)CN1CCN(C(=O)c2cc(C)ccc2F)CC1 (stereo not given),-59.4
12,C[C@@H]1C(=O)NC[C@H]2CN(Cc3ccc4c(c3)OCO4)C[C@H]21,30.9
13,Cc1n[nH]c2ncc(CNC3CCN(Cc4ccccn4)CC3)cc12,-20.6
14,Cc1nc(N2CCC3(CCCNC3=O)C2)nc2c1CCCC2 (stereo not given),47.5
15,OCCNc1cc(N2CCN(Cc3ccccc3)C(CCO)C2)ncn1 (stereo not given),-11.8
16,CSc1ccccc1C(=O)N1CCN(C)C2(CCC(=O)N(C)CC2)C1 (stereo not given),46.7
17,CC(C)c1noc(C2CCN(S(=O)(=O)c3cccs3)CC2)n1,17.5
18,Cc1nnc(CN2CCN(CC(O)c3ccccc3)CC2)o1 (stereo not given),4.71
19,Cc1nc(C)n(C2CCCN(C(=O)c3csc(C)n3)C2)n1 (stereo not given),14.4
20,Cc1nc(C)n(C2CCCN(C(=O)CCOc3cccc(F)c3)C2)n1 (stereo not given),33.3
21,CS(=O)(=O)NC[C@]12COC[C@H]1CN(C(=O)CC1CCCC1)C2,14
22,CCc1n[nH]c(C2CN(C(=O)c3ccnc(C4CC4)n3)CCO2)n1 (stereo not given),31.3

row,Compound,INHIBITION [%]
1,Nc1nccc(C2CCCN(CC3CC3)C2)n1 (stereo not given),23
2,CN(Cc1c(F)cccc1Cl)C(=O)Cn1cnc(C#N)n1,28.7
3,COC(=O)c1ccc(S(=O)(=O)NC2CNC(=O)C2)cc1 (stereo not given),60.6
4,CN(C)C(=O)[C@@H]1C[C@@H]2CCN(C3CCOCC3)C[C@H]2O1,21.4
5,O=C(c1ccc(F)cc1)N1CCN2C[C@H](OCc3cccnc3)C[C@H]2C1,82.3
6,c1cc(CN2CCC3(CC2)COC(COCC2CC2)C3)co1 (stereo not given),-17.1
7,CCN1CC(COc2ccccc2)Oc2ncccc2S1(=O)=O (stereo not given),13.9
8,Cc1nc(CN2CC[C@@H]3[C@@H](CCC(=O)N3CCc3c[nH]cn3)C2)co1,44.8
9,CC(C)c1nccc(CN2CCCC(O)(CN3CCCC3)C2)n1 (stereo not given),62
10,CN(Cc1ccc(F)cc1)C(=O)NCc1nnc2n1CCC2,-21.8
11,O=C(c1csc(-c2ccccn2)n1)N1CCCC1Cn1cccn1 (stereo not given),38.8
12,CN(C)[C@@H]1CCN(C(=O)NC2CCCC2)[C@H]1Cc1ccncc1,23.3
13,Cc1ccc(N(CC(=O)N2CCCCC2)C(=O)C2CCCO2)cc1 (stereo not given),-7.25
14,O[C@@H]1CC(CNCc2ccc(F)cc2)(COc2cccnc2)C[C@@H]1O (stereo not given in full),38.1
15,COc1ccc(OC2CCN(C(=O)CCc3nc(Cl)n[nH]3)CC2)cc1,28.4
16,CN(C)C(=O)CN1CCCC2(CCN(c3ccsc3)C2=O)C1 (stereo not given),40.4
17,COc1ccccc1OCCCc1cccc(C#N)n1,-34.1
18,Cc1nc(C(C)(C)C)sc1C(=O)NCCNc1ncccn1,10
19,CN(C)C(=O)N1CCC2(CC1)COCCN(c1ncccn1)C2,-30
20,COc1ccccc1NC(=O)c1[nH]nc(C(C)C)c1Br,-101
21,Cn1ccnc1-c1nc(N2CCCCC2)ncc1-c1ccccc1F,54.8
